For 40 compounds, growth inhibition results are on record in PubChem BioAssay (NCI).

The panel holds about 79,000 compounds, 15% with a hit somewhere; the sample as a whole holds those more often. Unmarked numbers belong to inactive results. Calls of active or inactive are those of the source. No stated cut-off is given here; in the data, active means growth inhibition above about 70%; inactive means the rest.

This assay in a line: NCI Yeast Anticancer Drug Screen. Data for the mlh1 rad18 strain (AID 175). Particulars: S. cerevisiae mlh1 rad18 strain growth inhibition; at 50.0 µM; stronger effect = higher value. The essentials: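 Compound-treated yeast growth, normalised to vehicle controls. Strain bears defined DNA repair mutations.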
`CCC(c1ccc(OC)cc1)C(O)(CC)c1ccc(OC)cc1` (stereo not given): the growth inhibition was 98.6% (active).

Regarding `Cc1c(Cl)c(S(N)(=O)=O)cc2c1NC=NS2(=O)=O`, the growth inhibition was -16.6%.

For the compound `CCCCCCCCNc1ncnc2c1cnn2C`, the growth inhibition is 49.9%.

In the case of `Cc1cc(N)c(C)c2c1[nH]c1ccc(Br)cc12`, the growth inhibition is 38.5%.

Regarding `C(=C\c1cnnc2ccccc12)/c1ccco1`, the growth inhibition is 39.8%.

In the case of `Cc1cc(N(CCCCl)CCCCl)ccc1C=Nc1cccc(Cl)c1`, the growth inhibition was 68.2%.

For the compound `CCC[CH2][Sn]([CH2]CCC)([O]C(=O)c1cc(F)ccc1F)[O]C(=O)c1cc(F)ccc1F`, the growth inhibition was 78.2% (active).

Consider `O=[N+]([O-])c1ccc(N2N=NC(CN3CCOCC3)C2N2CCOCC2)cc1` (stereo not given), for which the growth inhibition is 60.1%.

In the case of `O=CC(I)=C(c1ccccc1)c1ccccc1`, the growth inhibition was 86.3% (active).

For the compound `CCC/C(=N\O)S(=O)(=O)c1ccc(NN=O)nc1`, the growth inhibition was -28%.

On to `COc1cc(Cc2n[nH]c(=S)n2-c2ccccc2)c(S(N)(=O)=O)cc1OC`, for which the growth inhibition is 11.4%.

`CC(=O)Nc1ccc(C(C)(C)c2ccc(C)cc2)cc1`: the growth inhibition is -2.15%.

On to `CC(C)=NOc1ccc([N+](=O)[O-])cc1[N+](=O)[O-]`, for which the growth inhibition is 71.3% (active).

As to `CC(=O)Nc1ccc2c(c1)C(S)c1ccccc1-2` (stereo not given), the growth inhibition was 37.2%.

`CCN1CC(=O)N(C)C1=S`: the growth inhibition is 79.5% (active).

Take `[O-][n+]1c(-c2ccccc2)c(Cl)c(-c2ccccc2)n1O`: the growth inhibition was 97.5% (active).

Take `CCCCCCCCCCCCCCCCN(C)c1ccc(S(=O)(=O)O)cc1[N+](=O)[O-]`: the growth inhibition was 80.1% (active).

On to `Cc1ccc2c(c1)-c1c(c3c(c4c1-c1cc(C)ccc1CC4)C(=O)OC3=O)CC2`, for which the growth inhibition was 36.5%.

Regarding `C[N+](C)(CCO)Cc1ccccc1`, the growth inhibition is 34%.

For `CCOC(=O)C(C)(C)Oc1ccc2c(=O)cc(-c3ccccc3)oc2c1`, the growth inhibition is 89.9% (active).

Turning to `CS(=O)c1cc(=O)c2ccccc2s1` (stereo not given), the growth inhibition was 99% (active).

In the case of `COC(=O)c1c[nH]c2ccc(Br)cc12`, the growth inhibition was 40.5%.

On to `CCCCN1C(=O)C(=O)N(c2ccccc2)C1=O`, for which the growth inhibition is 16.9%.

For `Cc1cc(N)c2cc(OCCOc3ccc4nc(C)cc(N)c4c3)ccc2n1`, the growth inhibition was 95.2% (active).

On to `Cc1c2c(c(C)c3c4c(oc13)CCCC4)C=NCC2`, for which the growth inhibition was 80.1% (active).

In the case of `CCCC(c1ccc(O)cc1)c1ccc(O)cc1`, the growth inhibition is 99.5% (active).

Regarding `CC(C)=NNc1ncnc2nc[nH]c12`, the growth inhibition was -7.5%.

Turning to `Clc1ccc(C2=Nc3ccccc3SC(c3ccc(Cl)c(Cl)c3)C2)c(Cl)c1` (stereo not given), the growth inhibition is 63.7%.

Take `N#Cc1c(Cl)nsc1-c1ccc([N+](=O)[O-])cc1`: the growth inhibition was 84.6% (active).

Take `C=CCSc1nc2ccccc2c(=O)n1Cc1ccco1`: the growth inhibition was 46.5%.

Take `COC(=O)CSc1nc2[nH]c(SC)c(C(N)=O)c2c(=O)n1-c1ccccc1`: the growth inhibition was 9.8%.

Regarding `Cc1cc2oc3c(ccc(=O)n3C)c(=O)c2c(C)c1Cl`, the growth inhibition is 17.9%.

Turning to `CC(=O)SC1C(=O)N(C)C(SC(C)=O)C(=O)N1C` (stereo not given), the growth inhibition is 96.5% (active).

With `CCCCCCCCCCCCCCCCOCC(Cl)COP(=O)(O)OP(=O)(O)OCC1OC(n2cc(C)c(=O)[nH]c2=O)CC1O` (stereo not given), the growth inhibition is 84.7% (active).

Regarding `CCCCCCCCCCNC(=O)CBr`, the growth inhibition is 94% (active).

For the compound `O=Cc1c(Cn2ccnc2)c2cc([N+](=O)[O-])ccc2n1Cc1ccccc1`, the growth inhibition was 68.5%.

In the case of `C=C(C)C1CC2=C(O1)C(=O)c1ccccc1C2=O` (stereo not given), the growth inhibition is 89.8% (active).

For the compound `CC(C)C1=CC2=CCC3C(C)(C(=O)O)CCCC3(C)C2CC1` (stereo not given) (tested in a mixture with another compound), the growth inhibition is 88.8% (active).

Take `ClCC1CSC2(CCCCC2)O1` (stereo not given): the growth inhibition was 27.5%.

As to `Oc1cccc2ccc(SSc3ccc4cccc(O)c4n3)nc12`, the growth inhibition is 93.3% (active).
